From PubChem BioAssay
Active and inactive are the calls of the source. How the calls were made is not given here.

target: Pantothenate synthetase (Mycobacterium tuberculosis (strain ATCC 25618 / H37Rv)) (UniProt P9WIL5); assay: Coupled enzyme confirmation of inhibitors against recombinant Mtb PanC (AID 375); settings: coupled enzyme assay; at 10 µM, hits give high values;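 further: 0% = full reaction with vehicle and 100% = no enzyme background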
Sequence (P9WIL5 whole entry, looked up): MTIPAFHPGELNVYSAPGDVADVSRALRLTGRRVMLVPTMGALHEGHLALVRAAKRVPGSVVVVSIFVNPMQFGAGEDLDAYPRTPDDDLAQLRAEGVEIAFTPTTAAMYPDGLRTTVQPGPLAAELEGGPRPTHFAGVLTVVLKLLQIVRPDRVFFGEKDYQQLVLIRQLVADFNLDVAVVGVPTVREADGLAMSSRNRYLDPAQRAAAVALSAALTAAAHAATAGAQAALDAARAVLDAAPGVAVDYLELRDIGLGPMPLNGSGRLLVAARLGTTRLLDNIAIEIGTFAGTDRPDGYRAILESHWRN

SMILES	inhibition
CCCCOC(=O)C1=C(C)Nc2ncnn2C1c1cccc(OC)c1OC (stereo not given)	8% (inactive)
S=c1[nH]nc(-c2cccc(Br)c2)o1	10% (inactive)
Cc1onc(-c2ccccc2)c1C(=O)N[C@@H]1C(=O)N2[C@@H]1SC(C)(C)[C@@H]2C(=O)O	0% (inactive)
COc1ccccc1OCCSc1nc2ccccc2c(=O)[nH]1	0% (inactive)
CC(=O)c1cccc(S(=O)(=O)NCC(c2ccco2)N2CCCCC2)c1 (stereo not given)	0% (inactive)
CCOC(=O)c1c(C)[nH]c(C(=O)Cn2c(=O)c3c(ncn3CC)n(Cc3ccccc3)c2=O)c1C	3% (inactive)
O=S(=O)(NCc1ccco1)c1cccc2cccnc12	1% (inactive)
CCOC(=O)c1c(C)oc2c1c1c(c3ccccc32)OCN(Cc2cccnc2)C1	6% (inactive)
O=c1c2c(-c3ccccc3)csc2nc2n1CCC2	0% (inactive)
CCOC(=O)Cn1c(CCC(=O)O)ccc1-c1ccc(F)cc1	3% (inactive)
O=C(c1ccc2snnc2c1)N1CCOCC1	3% (inactive)
Cc1ccc(-n2c3c(cc(C(=O)O)c2=O)C(=O)CC(C)(C)C3)cc1	3% (inactive)
Cc1ccc(-c2nnc3c4ccccc4c(C)nn23)cc1S(=O)(=O)N1CCN(C)CC1	1% (inactive)
c1ccc(CCc2nc(-c3cccnc3)no2)cc1	0% (inactive)
CCCCc1c(O)nc(SCC(=O)Nc2ccc3c(c2)CCC3)[nH]c1=O	2% (inactive)
COC(=O)C1=CN(C)C=C(C(=O)OC)C1c1ccc(O)c(OC)c1	0% (inactive)
Cc1onc(-c2ccccc2Cl)c1C(=O)NCc1cccnc1	0% (inactive)
O=C(C1CCCO1)N1CCN(C(c2ccccc2)c2ccccc2)CC1 (stereo not given)	0% (inactive)
COc1ccccc1OC(=O)c1ccc(SC)cc1OC	2% (inactive)
COc1ccc(CC(=O)NC2CCN(CC(=O)Nc3ccc4c(c3)OCCO4)CC2)cc1OC	0% (inactive)

SMILES	inhibition
Nc1nc2n(n1)C(c1cccc(Cl)c1)CC(c1ccc(F)cc1)N2 (stereo not given)	0% (inactive)
CC(=O)OCC[N+](C)(C)C	0% (inactive)
O=C(CSc1ncnc2c1cnn2Cc1ccccc1)Nc1ccc2c(c1)OCCO2	5% (inactive)
CCn1cc(C(=O)N2CCN(C(=O)c3ccco3)CC2)c2cc(OC)c(OC)cc2c1=O	0% (inactive)
O=C(CSc1nnc(-c2ccco2)n1CC1CCCO1)N1CCCCC1 (stereo not given)	0% (inactive)
COc1ccccc1NC1=NC(c2ccc(Cl)cc2)N=C(N)N1 (stereo not given)	0% (inactive)
CC1CN(S(=O)(=O)c2ccc(Cl)c(C(F)(F)F)c2)CC(C)O1 (stereo not given)	0% (inactive)
COc1cccc2cc(C(=O)Nc3cccnc3N3CCOCC3)c(=O)oc12	0% (inactive)
COc1cccc(-c2cc(C(F)(F)F)n3ncc(C(=O)O)c3n2)c1	0% (inactive)
Cc1ccc2c(c1)-c1cc(C)nn1C(c1ccc3c(c1)OCO3)N2 (stereo not given)	0% (inactive)
CCn1nnnc1SCC(=O)Nc1nc(-c2cccs2)cs1	0% (inactive)
Cc1cccc2cc(C#N)c(SCCN3CCCCC3)nc12	0% (inactive)
CCCCOC(=O)CSc1nc2c(cc1C#N)C(=O)CC(C)(C)C2	0% (inactive)
Cc1noc(/C=C/N(C)C)c1S(=O)(=O)N1CCCC(C(=O)N2CCc3ccccc32)C1 (stereo not given)	10% (inactive)
Cc1ccc2c(c1)sc1ncc(NC(=O)c3ccccc3)c(=O)n12	2% (inactive)
COc1ccc(C2C(C(=O)NCCN3CCOCC3)c3ccccc3C(=O)N2C2CCCCC2)cc1 (stereo not given)	0% (inactive)
COc1ccccc1N(CC(=O)NC1CCCC1)C(=O)CCC(=O)Nc1cc(C)on1	0% (inactive)
COc1ccc(S(=O)(=O)N2CCN(CC(=O)Nc3ccc(C)c(F)c3)CC2)cc1	0% (inactive)
O=c1cc(C(F)F)oc2c1ccc1ccccc12	0% (inactive)
CCCC(NC(=O)c1ccccc1)c1nc2ccccc2n1Cc1ccc(C(=O)OC)o1 (stereo not given)	0% (inactive)
